From PubChem BioAssay AID1851 (National Center for Advancing Translational Sciences (NCATS), 2009)
Screen size: about 16,000 compounds; about 5,800 (36%) were called active. Inconclusive results (about 23%) are left out. The call rests on the fitted dose curve; in most records, active means well fitted curve in the direction sought with a large enough effect; inconclusive means small, poorly fitted or top-dose-only effect, or effect the other way; inactive means no such curve, though single readings can be large or run the other way. The list shows a part of the results.

Biological target: Cytochrome P450 2C19 (Homo sapiens) (UniProt P33261)
Test: Cytochrome panel assay with activity outcomes
Conditions: recombinant CYP, pro-luciferin dealkylation, luminescence, p450-cyp2c19; series mostly up to 57.1 µM
On the % scale 0 is the no-effect control and ±100 the full control effect.

Cytochrome P450 2C19 (Homo sapiens), sequence (P33261 whole entry, looked up): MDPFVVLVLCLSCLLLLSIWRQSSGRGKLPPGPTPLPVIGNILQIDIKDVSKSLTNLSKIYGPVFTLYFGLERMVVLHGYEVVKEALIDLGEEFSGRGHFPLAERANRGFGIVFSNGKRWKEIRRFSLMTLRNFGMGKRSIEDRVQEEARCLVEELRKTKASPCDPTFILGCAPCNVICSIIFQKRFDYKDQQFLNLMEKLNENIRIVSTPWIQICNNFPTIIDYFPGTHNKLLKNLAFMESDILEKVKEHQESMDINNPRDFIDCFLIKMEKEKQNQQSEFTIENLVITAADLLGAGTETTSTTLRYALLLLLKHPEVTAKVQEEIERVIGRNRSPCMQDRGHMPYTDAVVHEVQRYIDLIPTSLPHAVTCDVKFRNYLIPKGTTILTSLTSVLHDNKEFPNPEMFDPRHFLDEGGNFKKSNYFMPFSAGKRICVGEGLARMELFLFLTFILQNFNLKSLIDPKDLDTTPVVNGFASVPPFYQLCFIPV

AC50, active:
C[C@@]12C[C@H](O)[C@@H]3[C@H](CCC4=CC(=O)CC[C@]43C)[C@H]1CC[C@@H]2c1csc(N)n1 3.98 µM, COc1ccccc1NC(=O)CN1CCN(CC(=O)Nc2ccc(OCc3ccccc3)cc2)CC1 0.631 µM, O=C(Nc1ccn(Cc2ccccc2F)n1)c1ccc(COc2cc(Cl)ccc2Cl)o1 0.708 µM, Cc1ccc2nc(SCC(=O)c3ccc4c(c3)OCO4)[nH]c2c1 2.82 µM, COc1ccccc1CN1C(=O)c2ccncc2C1=O 14.1 µM, Cc1nc(NCc2ccco2)c2c3c(sc2n1)CCC3 10 µM, c1cncc(CNc2ncnc3ccc(-c4ccoc4)cc23)c1 0.0251 µM, NC(=O)C1(N2CCCCC2)CCN(C(=O)c2cccn3c(=O)c4cc(Cl)ccc4nc23)CC1 14.1 µM, Cc1ccccc1-c1cncnc1N(C)Cc1ccco1 5.01 µM, c1csc(CNc2ncnc3ccc(-c4ccoc4)cc23)c1 6.31 µM, CN(C)c1ccc(-c2cncnc2NCCc2cnc[nH]2)cc1 0.0794 µM, Cc1cc(NC(=O)c2ccc(S(=O)(=O)Nc3ccccc3)cc2)no1 5.01 µM, CN1CCc2ccccc2[C@@H]1Cc1ccccc1NC(=O)c1sc2ccccc2c1Cl 2.51 µM, O=C1C[C@H](c2ccccc2)[C@@H](c2ccc(Br)cc2)O1 0.398 µM, O=C(Nc1ccccc1N1CCN(C(=O)c2ccccc2)CC1)c1cc(Br)ccc1Cl 3.16 µM, CN(C)c1ccc(/C=C2\SC(=S)N(Nc3ncc(C(F)(F)F)cc3Cl)C2=O)cc1 20 µM, COC(=O)c1ccc(Oc2nc(N(C)C)nc(N3CCOCC3)n2)cc1 14.1 µM, CCn1c2ccccc2c2cc(NC(=O)CSc3nnc(-c4ccc(OC)c(OC)c4)n3N)ccc21 7.94 µM, O=C(C1CCN(S(=O)(=O)c2cccc3nsnc23)CC1)N1CCCc2ccccc21 2 µM, CCn1cc(C(=O)N/N=C(/C)c2ccc(F)cc2)c(=O)c2cc(F)c(N3CCCC3)cc21 4.47 µM, Cc1[nH]n(-c2ccccc2)c(=O)c1CCOC(=O)c1ccc(C(F)(F)F)cc1 3.98 µM, O=S(Cc1cc(Oc2ccccc2)nc(-c2ccccc2)n1)c1ccccc1 (stereo unspecified) 2.82 µM, Cc1cc(OCc2nc(N)nc(N)c2-c2ccc(Cl)c(Cl)c2)ccc1[N+](=O)[O-] 3.16 µM, COCC(C)n1c(C)cc(C(=O)CSc2nnc(Nc3ccccc3F)s2)c1C (stereo unspecified) 2 µM, COc1ccc(N(CC(=O)NCc2cccc(OC)c2)S(=O)(=O)c2c(C)noc2C)cc1 2 µM, CCOc1ccc(N2C(=O)CS/C2=N/NC(=O)COc2ccc3ccccc3c2)cc1 15.8 µM, Cc1nn(C)c(Cl)c1NC(=O)OCc1ccc(F)cc1 7.08 µM, Nc1ccccc1Oc1ncc(C(F)(F)F)cc1Cl 7.94 µM, CC(C)(C)NS(=O)(=O)c1ccc(NC(=O)C(Sc2ccccc2)c2ccccc2)cc1 (stereo unspecified) 3.55 µM, O=C1C(Cc2ccccc2)C(c2ccccc2)N1c1ccccc1 (stereo unspecified) 1.26 µM, Cc1ccc(C(=O)O)cc1N1C(=O)c2cccc3cc(Br)cc(c23)C1=O 14.1 µM, c1ccc(NN(Cc2cnccn2)c2ccccc2)cc1 2 µM, Cc1cccc(NCCNc2cccc(C)c2)c1 2.82 µM, c1ccc(SCc2nc3ccccc3[nH]2)cc1 1.41 µM, O=C1C=C(NCCc2cc(Br)c(O)c(Br)c2)C(=O)c2ncccc21 0.501 µM, CCC(=O)Nc1ccccc1C(=O)OCC(=O)c1ccccc1 3.55 µM, CC(C)(Oc1ccc(Cl)cc1)C(=O)Nc1cccnc1 2.51 µM, O=C(O)C1=CC(=C(c2ccc(O)c(C(=O)O)c2)c2ccc(O)c(C(=O)O)c2)C=CC1=O 25.1 µM, O=C(COc1ccc(Br)cc1)N1CCC(c2ccccc2)C1 (stereo unspecified) 1.12 µM, COc1ccccc1NC(=O)C(C/C=C(\C)Cl)C(C)=O (stereo unspecified) 3.55 µM, CCCC(=O)Nc1cccc(Oc2nc(C)cc(C)c2C#N)c1 17.8 µM, CC1CCN(S(=O)(=O)c2ccc3c(c2)C(=NO)c2cc(S(=O)(=O)N4CCC(C)CC4)ccc2-3)CC1 4.47 µM, Cc1cccc(N2CCN(C(=O)CCCn3c(=S)[nH]c4cc5c(cc4c3=O)OCO5)CC2)c1C 2.82 µM, COc1ccccc1-c1c(C(F)(F)F)oc2cc(OC(=O)c3cccc([N+](=O)[O-])c3C)ccc2c1=O 0.631 µM, O=C(NC1CCCCC1)C(Cc1ccccc1)N1C(=O)C2C3CCC(C3)C2C1=O (stereo unspecified) 11.2 µM, COC(=O)c1ccc(CCc2cc(O)ccc2O)cc1 3.16 µM, Cn1c(-c2ccc(F)cc2)cnc1NCc1cccc(F)c1 6.31 µM, Cc1cccc(-n2nc([N+](=O)[O-])c(=NCc3cccnc3)n2O)c1 6.31 µM

AC50, inactive:
O=C1CN(c2nc(-c3ccccc3)c3cc(Br)ccc3n2)c2ccccc2N1, CCNc1ncc2nc(-c3ccc(OC)cc3)c(=O)n(CCOC)c2n1, CC(C)NC(=O)COC(=O)c1cc(=O)[nH]c2ccccc12, CC(N)=NCc1cccc(CN)c1, Cc1c(NC(=S)N/N=C/c2ccc(O)cc2)c(=O)n(-c2ccccc2)n1C, CCN(CC)CCOC(=O)C1(c2ccc([N+](=O)[O-])cc2)CCCC1, CO[C@]1(NC(=O)[C@H](C(=O)O)c2ccc(O)cc2)C(=O)N2C(C(=O)O)=C(CSc3nnnn3C)CO[C@H]21, NS(=O)(=O)Cc1noc2ccccc12, CCCCOc1ccc(CC(=O)NO)cc1, CCc1c(O)nc2sc3ccccc3n2c1=O, O=S(=O)(c1ccccc1)N1CCC2(CCN(C(c3ccccc3)c3ccccc3)CC2)CC1, CC(C)C(NC(=O)OCc1ccccc1)C(=O)O (stereo unspecified), Cn1cccc1C(=O)N1CCC2(CCCN(Cc3ccc(C#N)cc3)C2)CC1, O=C(O)c1ccccc1OP(=O)(O)O, COc1cccc(Nc2ncc3nc(-c4ccc(F)cc4)c(=O)n(C)c3n2)c1, CC(C)OC(=O)c1cc2c(OC[C@@H](O)CNC(C)(C)C)cccc2[nH]1, CCOC(=O)n1ccn(C)c1=S, N=c1nc(N2CCCCC2)cc(N)n1O, NCCCCCC(=O)O, O=C(O)c1cc2c(o1)CCC/C2=N\O, c1nc(NC2CCNCC2)c2cc(-c3ccoc3)ccc2n1, O=C(Nc1ccccc1N1CCOCC1)c1ccc([N+](=O)[O-])cc1, CCn1ccc(C(=O)NC2=C(C#N)CCC2)n1, COC(=O)[C@@]1(Cc2ccc(OC)cc2)[C@@H]2[C@@H](CC(=O)[C@H]2CC(=O)C(=O)N(C)C)CN1C(=O)c1ccccc1, CNCCC=C1c2ccccc2C=Cc2ccccc21, CN1C(=O)CC[C@@H]1c1cccnc1, Cc1ccccc1[C@@H](OCCN(C)C)c1ccccc1, CCN(CC)C(=O)c1ccc(O)c(OC)c1, CCCCCCCCCCCC1=C(O)C(=O)C=C(O)C1=O, COCCCNC(=O)/C=C/c1ccc(Cl)cc1, O=C1NC(=S)N/C1=C/c1cccc([N+](=O)[O-])c1O, CC(C)(Oc1ccc(CCNC(=O)c2ccc(Cl)cc2)cc1)C(=O)O, CS(=O)(=O)c1cnc2c(-c3ccc(F)cc3)cnn2c1N, NS(=O)(=O)c1cc2c(cc1Cl)N[C@@H](C(Cl)Cl)NS2(=O)=O, COc1ccc(-c2nc3cnc(N4CCN(C)CC4)nc3n(CCc3ccccc3)c2=O)cc1, COC(=O)c1cc(NC(=O)CC2NC3CCCCC3NC2=O)cc(C(=O)OC)c1 (stereo unspecified), CCOC(=O)c1ccc(OC(=O)CCCCCN=C(N)N)cc1, CN(C)[C@@H]1C(=O)C(C(N)=O)=C(O)[C@]2(O)C(=O)C3=C(O)c4c(O)ccc(Cl)c4[C@H](O)[C@H]3C[C@@H]12, COc1cc(-c2ccc(=O)[nH]n2)ccc1OC(F)F, O=C(c1ccco1)N1CCC2(CCN(Cc3ccncc3)CC2)CC1, FC(F)(F)c1nnc2c(Sc3ccc(Cl)cc3)nc3ccccc3n12

activity, negative = inhibition, inactive:
O=C(O)c1ccccc1C1c2ccccc2Oc2ccccc21 9.43% [at 11.4 µM], NCCSC[C@H](N)C(=O)O -6.06% [at 11.4 µM], CN(C)c1ccccc1CN1CCCN(Cc2ccccc2N(C)C)C1c1ccncc1 -28.5% [at 11.4 µM], Cc1c(Nc2ncccc2C(=O)O)cccc1C(F)(F)F -12.7% [at 25.6 µM], NC(N)=N/N=C(/c1ccccc1)c1ccc(O)cc1O -16.1% [at 11.4 µM], O=C1[C@H]2O[C@@H]2[C@@H](O)[C@H]2[C@H]1CCn1c(=O)n(Cc3cc4c(cc3Cl)OCO4)c(=O)n12 14.6% [at 11.4 µM], C[C@H](c1ccccc1)N1C(=O)[C@H]2[C@@H]3[C@H](O)[C@H](O)CC(=O)[C@H]3CC[C@H]2C1=O -0.855% [at 11.4 µM], CN(N=O)C(=O)N[C@H]1[C@@H](O)[C@H](O)[C@H](CO)O[C@@H]1O 16.7% [at 25.6 µM], CC(C)CO/N=C1/C[C@@H](O)[C@@H](O)[C@@H]2[C@@H]3C(=O)N(C[C@@H]4CCCO4)C(=O)[C@H]3CC[C@H]12 24.8% [at 11.4 µM], CC1(C)N=C(N)N=C(N)N1CCCCc1ccccc1 24% [at 11.4 µM], Cc1cccc(C)c1NC(=O)[C@H](C)N 11.1% [at 25.6 µM], COc1ccc2nccc(SCC(=O)O)c2c1 -14.8% [at 11.4 µM]
